According to PubChem BioAssay AID449762 (Southern Research Specialized Biocontainment Screening …, 2010):
The whole screen tested about 330,000 compounds, of which about 1,900 (0.58%) were called active. Not shown: some 4% with an inconclusive outcome. The list is a sample of the results. Results with a measured potency or affinity are listed apart. Values without a mark were called inactive. Cut-off read from the data, not from the text of the source: inconclusive = inhibition above about 70% without an active follow-up result; inactive = below that.

Assay: M. tuberculosis growth inhibition, HTS (AID 449762);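 note: bacterial growth assessed after seven days of incubation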
Conditions: M. tuberculosis H37Rv growth inhibition, 7H9 media; at 25 µM; active compounds read high

Row | Compound | inhibition
1 | CC(C)(C)NC(=O)COC(=O)c1ccc(S(=O)(=O)N2CCCC2)cc1 | 5.11%
2 | Cc1nnc(N2C(=O)c3cccc4c([N+](=O)[O-])ccc(c34)C2=O)s1 | -2.32%
3 | CN(C)CCCN1C(=O)c2cccc3c([N+](=O)[O-])ccc(c23)C1=O | 36.5%
4 | Cc1ccc(S(=O)(=O)NCC(=O)OCC(=O)Nc2cccc(S(=O)(=O)NC3=NCCCCC3)c2)cc1 | 7.74%
5 | COCCn1cnnc1SCC(=O)Nc1cccc(S(=O)(=O)N(C)c2ccccc2)c1 | -4.95%
6 | COc1cc(OC)c(C(=O)Nc2cccnc2)cc1OC | 3.08%
7 | CN(C)c1ncc(S(=O)(=O)c2ccccc2)c(N)n1 | -5.65%
8 | CN1CCN(c2ccc(F)cc2N)CC1 | -0.88%
9 | CN1CCN(C2=Cc3ccccc3Sc3cc(F)ccc32)CC1 | -12.7%
10 | CCOc1ccc(S(=O)(=O)NCCC(=O)N2CCC(Cc3ccccc3)CC2)cc1 | 44.3%
11 | CCN(CC)S(=O)(=O)c1ccc(N2CCN(CCO)CC2)nc1 | -5.66%
12 | Cc1nc2ccc(NC(=O)c3ccc([N+](=O)[O-])cc3)cc2s1 | 3.43%
13 | Cc1nc2ccc(NC(=O)c3cc([N+](=O)[O-])cc([N+](=O)[O-])c3Cl)cc2s1 | 38.8%
14 | COc1ccc(S(=O)(=O)N2CCN(CC(=O)Nc3ccccc3Cl)CC2)cc1 | -4.47%
15 | CN(C)C1(CNC(=O)Nc2ccccc2)CCCCC1 | 3.43%
16 | CN(C)C1(CNC(=O)c2ccc(NS(=O)(=O)c3ccc(Cl)c(Cl)c3)cc2)CCCCC1 | -3.67%
17 | CCc1cc2c(=O)n(CC(=O)NCCc3ccc(OC)c(OC)c3)cnc2s1 | -7.38%
18 | CCN(CC)C(=O)CN(c1cccc(Br)c1)S(C)(=O)=O | -7.74%
19 | COC(C/C=C/[C@H](O)[C@@H](C)OCc1ccccc1)OC | -3.21%
20 | O=C(C1=C[C@H](c2csc3ccccc23)C[C@H](OCc2ccc(CO)cc2)O1)N1CCN(Cc2ccc3c(c2)OCO3)CC1 | 21.8%
21 | O=C(C1=C[C@H](c2csc3ccccc23)C[C@H](OCCCCO)O1)N1CCN(Cc2ccc3c(c2)OCO3)CC1 | 59.9%
22 | Cc1ccc(/C=C/C(=O)O)cc1S(=O)(=O)N1CCc2ccccc21 | -1.47%
23 | C/C(=N\NC(=O)c1sccc1C)c1cccnc1 | -1.12%
24 | CCN1CC(CN(C)Cc2nc(COc3ccccc3)no2)CC1=O (stereo not drawn) | 2.85%

Row | Compound | inhibition
25 | C[C@@H](NCCc1ccc(O)cc1)[C@@H](O)c1ccc(O)cc1 | -1.64%
26 | C[C@H](NCCc1ccc(O)cc1)[C@H](O)c1ccc(O)cc1 | 1.5%
27 | CCCCNC(=O)c1c(CSc2ccc(Cl)cc2)noc1C(=O)NCc1ccccc1 | 8.53%
28 | CC(C)(C)c1[nH]nc2c1C(Cc1ccccc1)C(C#N)=C(N)O2 (stereo not drawn) | -0.95%
29 | COc1ccccc1Nc1ccc(C(=O)NC2CCCCC2)cn1 | -2.47%
30 | C/C(=N\NC(=O)COc1ccc(C)cc1[N+](=O)[O-])c1cccs1 | 2.03%
31 | C/C(CC(=O)NC(C)(C)C)=N\NC(=O)COc1ccc(C)cc1Br | 2.95%
32 | Cc1ccsc1C(=O)OCC(=O)NCc1ccccc1 | -4.47%
33 | COc1cccc(/C=C2\SC(=S)N(CCCC(=O)NC3=NCCS3)C2=O)c1 | 2.44%
34 | Cc1cc(C=C2C(=O)N(C)C(=S)N(C)C2=O)c(C)n1C1CCCC1 | 64.7%
35 | Cc1cc(C=C2C(=O)N(C)C(=S)N(C)C2=O)c(C)n1C1CCCCC1 | -5.32%
36 | CCOC(=O)C1CCN(S(=O)(=O)c2ccc(-c3cc(C(F)(F)F)n(C)n3)s2)CC1 | -4.16%
37 | Cc1cnc(C(=O)Nc2cccc3ncccc23)cn1 | -2.6%
38 | Cc1c(C)c(C)c(CO/N=C/c2cccs2)c(C)c1C | -0.39%
39 | COc1cc(NCCCCCCCN)c2ncccc2c1 | 7.02%
40 | COc1cc(NC(C)CCCN)c2ncccc2c1Oc1ccccc1 (stereo not drawn) | -3.95%
41 | CCCCC(=O)Nc1cccc(-c2nn3c(C)nnc3s2)c1 | 8.49%
42 | Cc1cc(/C=C2/C(=O)NN(c3ccccc3)C2=O)c(C)n1-c1ccc(O)cc1 | 5.28%
43 | O=C1NN(c2cccc(Br)c2)C(=O)/C1=C\c1ccc(O)cc1 | 1.89%
44 | CN(CC1COc2ccccc2O1)C(=S)NC1CCCCC1 (stereo not drawn) | -4.56%
45 | Cc1nn(Cc2ccc(C(=O)NN)o2)c(C)c1Cl | -6.65%
46 | Cc1ccc(CNC(=O)c2ccc(Cn3nc(C)c(Cl)c3C)o2)cc1 | -10.1%
47 | Cc1c(Cl)c([N+](=O)[O-])nn1Cc1ccc(C(=O)N/N=C\c2ccccn2)o1 | 0.01%
48 | COc1cc(/C=N\NC(=O)c2ccc(Cn3nc([N+](=O)[O-])c(Cl)c3C)o2)ccc1O | -5.71%
